High-throughput results as filed in PubChem BioAssay.
In the library only some 6.8% were active in any assay of this set; here they are far more common.
T cruzi growth-1 – T. cruzi intracellular proliferation inhibitors, primary screen, cell-based, beta-gal Tulahuen parasites, NIH3T3 host, luminescence; T. cruzi beta-gal in NIH3T3, GalScreen luminescence, 90 h; hit rate 5.9% among 77,000; AID 624255, 2012; inhibition, % at 8.34 µM;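 active = mean inhibition above about 93%, with at least 55% of replicates each passing it, limit read from the data, passing the limit was not always enough; inconclusive = only one of those two conditions holds; inactive = neither condition holds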
Pf Dd2 growth – P. falciparum Dd2 growth inhibitors, primary screen, SYBR Green fluorescence, single dose replicates | 72 h; active compounds read low | activity change, % at 10 µM | hit rate 2.3% among 94,000 | AID 1159554, 2015; in the data active = activity change below about -80%; inconclusive = no clear call, values can overlap the other calls
C diff HTS – C. difficile growth inhibitors, primary screen, HTS; Clostridium difficile clinical isolate growth, OD600, 24 h; active compounds read low; growth activity, negative = inhibition, % at 16 µg/mL (by protocol); hit rate 0.25% among 86,000; AID 1259249, 2017;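 active = mean growth activity at or below -80% and every replicate also at or below -80%; inconclusive = mean at or below -80% but some replicate above -80%; inactive = mean growth activity above -80%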;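 also: 0% = DMSO wells and -100% = levofloxacin 16 µg/mL wells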
T cruzi growth-2 – T. cruzi intracellular proliferation inhibitors, confirmation, cell-based, NIH3T3 host, beta-gal parasite, luminescence, cherry-pick; T. cruzi beta-gal in NIH3T3, GalScreen luminescence, 90 h; shares compounds with T cruzi growth-1; inhibition, % at 8.35 µM; hit rate 72% among 5,600;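 active = mean replicate inhibition above about 95% and at least 55% of replicates individually reaching it, limit read from the data; inconclusive = only one of the two criteria is met; inactive = neither criterion is met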
T cruzi growth-3 – inhibitors of intracellular T. cruzi replication, confirmation, NIH3T3 host cells, beta-gal parasites, cherry-pick, set 2 | shares compounds with T cruzi growth-1 | T. cruzi beta-gal in NIH3T3, GalScreen luminescence, 90 h | inhibition, % at 2.09 µM | hit rate 21% among 5,600 | AID 651740, 2012;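 active = mean inhibition above about 95%, with at least 55% of replicates also reaching it, limit read from the data; inconclusive = meets just one of the two conditions; inactive = meets neither condition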;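 also: plate controls were neutral control median for no effect and positive control median for full effect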
NIH3T3 tox – cytotoxicity in mouse NIH/3T3 fibroblasts, confirmation, cytotoxicity control for T. cruzi proliferation inhibitor project, cell-based, cherry-pick, single point | shares compounds with T cruzi growth-1 | NIH/3T3 viability, CellTiter-Glo ATP luminescence, 90 h | cytotoxicity (signal decrease), % at 8.35 µM | hit rate 14% among 5,600 | AID 651742, 2012;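 active = mean signal decrease across replicates above about 35% based on untreated-well scatter, with enough replicates individually passing, limit read from the data; inconclusive = no rule stated though some were filed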;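 also: 0% = median of neutral control wells and 100% = median of positive control wells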
3T3 cytotox 2 – NIH/3T3 fibroblast cytotoxicity, confirmation, cytotoxicity control, cell-based, cherry-pick, single point, set 2 | shares compounds with T cruzi growth-1 | NIH/3T3 viability, CellTiter-Glo ATP luminescence, 90 h | inhibition, % at 24.9 µM | hit rate 56% among 5,600;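 active = mean loss of cell viability signal at or above a set limit, and enough replicates individually reaching it; inconclusive = meets only the mean limit or only the replicate share; inactive = meets neither condition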;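 also: 0% = median of neutral control wells and 100% = median of positive control wells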
The depositor's hits bear a star; ? = inconclusive; . = not tested or not shown.

SMILES | T cruzi growth-1 | Pf Dd2 growth | C diff HTS | T cruzi growth-2 | T cruzi growth-3 | NIH3T3 tox | 3T3 cytotox 2
Cc1noc(C)c1NC(=O)N(C)C[C@H]1Oc2ccc(NC(=O)NC3CCCCC3)cc2C(=O)N([C@H](C)CO)C[C@H]1C | 85.1 | 31.7 | -1.0 | . | . | . | .
CCC(=O)N1C[C@H](O)COC[C@H]2O[C@H](CC(=O)N3CCCCC3)CC[C@@H]21 | -7.4 | 17.6 | 14.8 | . | . | . | .
CC=Cc1ccc2n(c1=O)C[C@@H]1[C@@H](CO)[C@H](C(=O)N3CCOCC3)N(Cc3ccccc3)[C@H]21 (mixture of isomers) | 100.9* | -4.0 | -0.2 | 100.4* | 6.0 | 9.2 | 12.7
COc1cccc(-c2ccc3c(c2)[C@H]2[C@H](CCN2S(=O)(=O)c2cn(C)cn2)[C@H](CO)N3)c1 | 38.0 | -12.7 | 1.7 | . | . | . | .
O=C(C[C@H]1CC[C@H]2[C@@H](COC[C@H](O)CN2S(=O)(=O)c2cccc(F)c2)O1)Nc1ccccc1 | . | -25.0 | 3.5 | . | . | . | .
C[C@@H]1CCCCO[C@@H](CN(C)S(=O)(=O)c2ccc(Cl)cc2)[C@H](C)CN([C@@H](C)CO)C(=O)c2cc(NC(=O)Nc3cccc4ccccc34)ccc2O1 | 82.0 | 2.9 | 2.4 | . | . | . | .
O=C(C[C@@H]1CC[C@@H]2[C@H](COC[C@@H](O)CN2S(=O)(=O)c2cccc(Cl)c2)O1)Nc1ccc(-c2ccccc2)cc1 | 107.6* | -10.3 | 20.7 | 97.5* | ? | 33.8 | 69.6*
C[C@H](CO)N1C[C@H](C)[C@H](CN(C)S(=O)(=O)c2ccc(F)cc2)Oc2cc(C3=CCCCC3)ccc2S1(=O)=O | 118.2* | -64.3 | 17.7 | 101.4* | 105.3* | 46.1* | 61.8*
COc1cccc(S(=O)(=O)N[C@H]2C=C[C@H](CC(=O)NC3CCC3)O[C@@H]2CO)c1 | 18.7 | -17.9 | -7.1 | . | . | . | .
C[C@H]1CN([C@@H](C)CO)C(=O)c2c(c3ccccc3n2C)-c2ccccc2CO[C@@H]1CN(C)Cc1ccccc1 | . | -77.1 | 1.9 | . | . | . | .
C[C@H](CO)N1C[C@H](C)[C@@H](CN(C)Cc2ccc(Cl)c(Cl)c2)Oc2c(cccc2N(C)C)C1=O | 77.6 | -18.7 | -25.5 | . | . | . | .
C[C@H]1CN([C@@H](C)CO)S(=O)(=O)c2ccc(C3=CCCCC3)cc2O[C@@H]1CN(C)S(C)(=O)=O | -9.2 | 45.5 | -9.4 | . | . | . | .
Cc1ccc(S(=O)(=O)NCC[C@@H]2CC[C@@H](NS(=O)(=O)c3ccccc3Cl)[C@H](CO)O2)cc1 | 28.6 | -17.8 | -1.4 | . | . | . | .
CCCC#Cc1ccc2c(c1)O[C@H](CN(C)Cc1ccncc1)[C@H](C)CN([C@H](C)CO)S2(=O)=O | 114.0* | -37.2 | 6.3 | 102.7* | 75.8 | 36.9* | ?
CCN(C[C@H]1[C@H](c2ccccc2)[C@@H](CO)N1C(C)=O)C(=O)c1cccc(F)c1 | 103.2* | -1.1 | -6.8 | -11.8 | -5.2 | -6.2 | -7.0
COc1cccc(-c2ccc3c(c2)[C@@H]2[C@@H](CCN2C(=O)C2CCC2)[C@H](CO)N3)c1 | -6.4 | -31.9 | -9.3 | . | . | . | .
COc1ccc(S(=O)(=O)N(C)C[C@H]2Oc3cc(C#CC4CCCC4)ccc3S(=O)(=O)N([C@@H](C)CO)C[C@H]2C)cc1 | 46.6 | -74.8 | 4.4 | . | . | . | .
COc1cccc(-c2ccc([C@@H]3[C@@H](CO)N4CCCCN(C(=O)c5ccc6c(c5)OCO6)C[C@@H]34)cc2)c1 | ? | 20.2 | 57.6 | 103.8* | 56.6 | 26.9 | 56.1*
C[C@H](CO)N1C[C@H](C)[C@@H](CN(C)C(=O)CN(C)C)Oc2cc(-c3ccncc3)ccc2S1(=O)=O | . | 7.5 | -3.9 | . | . | . | .
COc1ccc2c3c(n(C)c2c1)[C@@H](CO)N(Cc1cccnc1)CC31CN(C(=O)c2cccnc2)C1 | . | -10.6 | 15.4 | . | . | . | .
